Key:
Assay in all cases: log2 ratio of Biotin-Ahx-Ub-VS probe labelling (fragment/DMSO); higher = less target engagement (more negative = stronger competition), active = hit call of the paper (q ≤ 0.05, log2 ratio ≤ -1)
Details in all cases: compound concentration: 200 uM; treatment time: 3 h
ALG13 = target: T1, ALG13 (UniProt Q9NP73)
T1 sequence (whole entry): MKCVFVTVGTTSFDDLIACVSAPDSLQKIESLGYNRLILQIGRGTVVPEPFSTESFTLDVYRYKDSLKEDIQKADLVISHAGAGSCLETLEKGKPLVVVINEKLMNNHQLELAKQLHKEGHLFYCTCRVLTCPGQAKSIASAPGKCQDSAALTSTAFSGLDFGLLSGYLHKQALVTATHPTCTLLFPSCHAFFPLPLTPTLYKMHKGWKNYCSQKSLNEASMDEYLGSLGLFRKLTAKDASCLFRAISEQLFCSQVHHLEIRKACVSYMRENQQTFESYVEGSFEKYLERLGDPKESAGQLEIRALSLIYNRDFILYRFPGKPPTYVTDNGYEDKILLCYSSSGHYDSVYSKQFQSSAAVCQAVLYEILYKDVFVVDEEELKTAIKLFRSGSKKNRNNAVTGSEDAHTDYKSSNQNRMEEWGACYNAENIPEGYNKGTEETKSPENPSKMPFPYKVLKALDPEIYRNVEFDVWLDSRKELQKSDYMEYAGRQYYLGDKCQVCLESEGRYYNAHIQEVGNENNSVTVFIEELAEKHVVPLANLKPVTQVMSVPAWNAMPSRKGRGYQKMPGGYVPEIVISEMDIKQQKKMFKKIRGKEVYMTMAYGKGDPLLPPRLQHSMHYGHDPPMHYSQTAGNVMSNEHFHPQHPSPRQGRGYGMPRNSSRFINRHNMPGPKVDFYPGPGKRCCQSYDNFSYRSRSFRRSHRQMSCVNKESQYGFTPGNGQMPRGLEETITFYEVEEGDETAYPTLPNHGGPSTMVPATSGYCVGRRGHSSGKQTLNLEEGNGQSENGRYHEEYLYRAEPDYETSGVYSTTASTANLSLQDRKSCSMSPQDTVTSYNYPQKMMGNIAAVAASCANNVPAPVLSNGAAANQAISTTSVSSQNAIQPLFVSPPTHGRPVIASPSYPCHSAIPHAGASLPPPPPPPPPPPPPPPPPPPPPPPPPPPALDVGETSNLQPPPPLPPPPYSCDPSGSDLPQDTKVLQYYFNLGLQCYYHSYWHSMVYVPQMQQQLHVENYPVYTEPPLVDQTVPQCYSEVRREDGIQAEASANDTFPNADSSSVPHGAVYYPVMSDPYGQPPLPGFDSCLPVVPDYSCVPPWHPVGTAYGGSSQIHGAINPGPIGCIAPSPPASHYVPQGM
How it was run: (§1)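 In triplicate, 495 µg of HEK293T lysate per sample was incubated with fragment at 200 µM or vehicle for 3 h. Biotin-Ahx-Ub-VS was then added to 0.5 µM final for 1 h, and labelled DUBs were captured with NeutrAvidin, digested with LysC and trypsin, and measured by diaPASEF LC-MS/MS. Data are average log2 fragment/vehicle ratios by unpaired t-test from global-median-normalised Spectronaut label-free quantities, restricted to proteins with ≥2 unique peptides.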

ATXN3 = ATXN3 (UniProt P54252)
How it was run: as §1

BAP1 = target: T2, BAP1 (UniProt Q92560)
T2 sequence (whole entry): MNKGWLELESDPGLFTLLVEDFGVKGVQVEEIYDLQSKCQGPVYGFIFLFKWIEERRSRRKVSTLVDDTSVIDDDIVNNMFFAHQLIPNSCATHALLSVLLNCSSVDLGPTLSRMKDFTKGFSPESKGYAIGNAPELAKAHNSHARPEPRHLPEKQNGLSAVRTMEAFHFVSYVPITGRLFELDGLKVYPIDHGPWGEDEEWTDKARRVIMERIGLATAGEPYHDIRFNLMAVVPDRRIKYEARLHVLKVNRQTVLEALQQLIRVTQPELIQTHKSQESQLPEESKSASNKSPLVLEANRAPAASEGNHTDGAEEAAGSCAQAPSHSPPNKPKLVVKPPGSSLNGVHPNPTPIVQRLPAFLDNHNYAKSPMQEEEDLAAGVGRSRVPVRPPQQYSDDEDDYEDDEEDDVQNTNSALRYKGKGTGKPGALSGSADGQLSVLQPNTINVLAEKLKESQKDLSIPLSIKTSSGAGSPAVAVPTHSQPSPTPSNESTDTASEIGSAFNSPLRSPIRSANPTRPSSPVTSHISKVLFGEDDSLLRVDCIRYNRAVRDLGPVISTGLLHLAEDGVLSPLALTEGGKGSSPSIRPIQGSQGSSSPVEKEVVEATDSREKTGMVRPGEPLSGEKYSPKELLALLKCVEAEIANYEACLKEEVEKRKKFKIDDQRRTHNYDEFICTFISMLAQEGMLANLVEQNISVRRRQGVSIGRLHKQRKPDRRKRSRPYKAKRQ
How it was run: as §1

EIF3F = EIF3F (UniProt O00303)
How it was run: as §1

EIF3H = EIF3H (UniProt O15372)
How it was run: as §1

FAM105A = target: T3, FAM105A (UniProt Q9NUU6)
T3 sequence (whole entry): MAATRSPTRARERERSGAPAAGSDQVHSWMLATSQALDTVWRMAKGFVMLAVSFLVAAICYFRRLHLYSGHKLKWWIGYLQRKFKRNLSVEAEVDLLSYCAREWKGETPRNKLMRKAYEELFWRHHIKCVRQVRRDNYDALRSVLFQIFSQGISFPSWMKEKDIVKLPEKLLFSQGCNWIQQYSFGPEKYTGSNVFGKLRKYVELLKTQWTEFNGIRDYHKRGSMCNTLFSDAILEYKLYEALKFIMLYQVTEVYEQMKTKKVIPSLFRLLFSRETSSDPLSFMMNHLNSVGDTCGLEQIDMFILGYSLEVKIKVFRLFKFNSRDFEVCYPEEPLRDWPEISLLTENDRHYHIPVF
How it was run: as §1

OTUB1 = OTUB1 (UniProt Q96FW1)
How it was run: as §1

OTUD4 = target: T4, OTUD4 (UniProt Q01804)
T4 sequence (whole entry): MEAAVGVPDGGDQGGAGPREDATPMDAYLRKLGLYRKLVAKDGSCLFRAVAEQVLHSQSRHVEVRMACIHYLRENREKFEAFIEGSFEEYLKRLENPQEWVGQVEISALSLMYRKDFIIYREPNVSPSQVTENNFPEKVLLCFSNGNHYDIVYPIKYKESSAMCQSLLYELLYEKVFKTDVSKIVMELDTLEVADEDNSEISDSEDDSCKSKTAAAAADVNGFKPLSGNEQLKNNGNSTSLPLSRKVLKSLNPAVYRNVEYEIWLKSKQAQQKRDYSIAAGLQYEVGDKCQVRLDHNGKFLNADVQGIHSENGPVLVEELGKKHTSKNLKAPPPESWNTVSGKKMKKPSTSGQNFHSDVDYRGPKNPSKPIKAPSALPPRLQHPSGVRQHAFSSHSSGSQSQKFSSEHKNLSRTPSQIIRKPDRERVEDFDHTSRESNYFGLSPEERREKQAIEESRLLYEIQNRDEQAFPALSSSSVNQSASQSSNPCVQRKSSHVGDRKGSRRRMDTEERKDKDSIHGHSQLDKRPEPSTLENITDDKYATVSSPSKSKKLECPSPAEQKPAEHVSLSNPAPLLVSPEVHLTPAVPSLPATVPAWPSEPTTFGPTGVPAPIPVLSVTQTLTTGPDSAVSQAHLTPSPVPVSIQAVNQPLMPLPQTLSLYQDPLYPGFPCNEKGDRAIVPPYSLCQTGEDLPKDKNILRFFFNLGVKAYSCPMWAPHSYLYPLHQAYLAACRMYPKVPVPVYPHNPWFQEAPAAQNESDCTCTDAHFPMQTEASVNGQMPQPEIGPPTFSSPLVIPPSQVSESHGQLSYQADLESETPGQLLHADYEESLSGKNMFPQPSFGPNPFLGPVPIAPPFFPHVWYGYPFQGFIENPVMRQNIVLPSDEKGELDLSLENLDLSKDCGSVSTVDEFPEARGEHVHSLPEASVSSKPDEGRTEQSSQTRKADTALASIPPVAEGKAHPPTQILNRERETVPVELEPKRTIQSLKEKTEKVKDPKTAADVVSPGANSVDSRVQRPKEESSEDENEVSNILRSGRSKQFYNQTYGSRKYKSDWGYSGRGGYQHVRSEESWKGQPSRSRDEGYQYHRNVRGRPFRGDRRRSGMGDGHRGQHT
How it was run: as §1

OTUD5 = target: T5, OTUD5 (UniProt Q96G74)
T5 sequence (whole entry): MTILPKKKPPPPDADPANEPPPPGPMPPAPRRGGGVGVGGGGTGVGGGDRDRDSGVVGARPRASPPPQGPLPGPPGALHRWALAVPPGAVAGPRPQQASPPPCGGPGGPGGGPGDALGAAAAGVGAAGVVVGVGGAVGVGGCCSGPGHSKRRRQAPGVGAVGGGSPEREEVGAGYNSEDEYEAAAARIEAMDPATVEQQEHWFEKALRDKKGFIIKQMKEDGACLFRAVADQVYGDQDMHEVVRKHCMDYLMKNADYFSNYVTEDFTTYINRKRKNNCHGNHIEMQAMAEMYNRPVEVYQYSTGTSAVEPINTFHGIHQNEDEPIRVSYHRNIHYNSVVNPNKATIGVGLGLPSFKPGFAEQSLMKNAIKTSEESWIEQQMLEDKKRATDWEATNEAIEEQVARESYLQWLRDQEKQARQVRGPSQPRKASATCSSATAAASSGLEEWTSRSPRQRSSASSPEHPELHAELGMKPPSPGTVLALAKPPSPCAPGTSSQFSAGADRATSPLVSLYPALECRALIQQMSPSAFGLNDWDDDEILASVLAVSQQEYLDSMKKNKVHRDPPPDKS
How it was run: as §1

Measured: log2 ratio of Biotin-Ahx-Ub-VS probe labelling

Chain of EIF3H (O15372 whole entry): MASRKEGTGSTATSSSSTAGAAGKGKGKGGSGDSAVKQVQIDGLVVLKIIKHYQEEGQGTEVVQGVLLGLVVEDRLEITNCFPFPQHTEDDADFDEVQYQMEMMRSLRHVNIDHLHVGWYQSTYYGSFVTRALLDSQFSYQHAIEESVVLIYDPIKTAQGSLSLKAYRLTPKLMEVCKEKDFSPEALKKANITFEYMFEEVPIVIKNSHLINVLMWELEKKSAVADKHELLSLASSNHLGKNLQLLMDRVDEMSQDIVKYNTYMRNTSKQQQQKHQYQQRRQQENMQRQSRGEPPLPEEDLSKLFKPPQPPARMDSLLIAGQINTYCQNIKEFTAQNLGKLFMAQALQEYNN
Chain of ATXN3 (P54252 whole entry): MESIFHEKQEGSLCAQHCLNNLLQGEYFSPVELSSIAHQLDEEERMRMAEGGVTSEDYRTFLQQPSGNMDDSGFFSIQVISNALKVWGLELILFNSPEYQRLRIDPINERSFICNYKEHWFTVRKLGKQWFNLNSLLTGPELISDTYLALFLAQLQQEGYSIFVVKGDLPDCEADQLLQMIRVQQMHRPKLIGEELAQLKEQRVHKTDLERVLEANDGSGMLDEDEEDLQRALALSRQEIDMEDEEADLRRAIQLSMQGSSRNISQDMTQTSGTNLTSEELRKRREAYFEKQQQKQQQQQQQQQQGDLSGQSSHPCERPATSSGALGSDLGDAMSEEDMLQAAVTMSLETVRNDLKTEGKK
Chain of EIF3F (O00303 whole entry): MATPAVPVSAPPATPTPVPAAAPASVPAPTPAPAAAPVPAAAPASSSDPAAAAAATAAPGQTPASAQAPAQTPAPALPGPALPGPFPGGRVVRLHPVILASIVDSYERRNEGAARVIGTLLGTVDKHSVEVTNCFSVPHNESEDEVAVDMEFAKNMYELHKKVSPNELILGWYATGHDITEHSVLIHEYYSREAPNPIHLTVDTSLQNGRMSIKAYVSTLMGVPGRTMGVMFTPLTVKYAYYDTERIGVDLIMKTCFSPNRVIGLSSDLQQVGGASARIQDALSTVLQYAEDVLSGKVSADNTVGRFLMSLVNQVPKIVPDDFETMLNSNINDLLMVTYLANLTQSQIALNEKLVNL
Chain of OTUB1 (Q96FW1 whole entry): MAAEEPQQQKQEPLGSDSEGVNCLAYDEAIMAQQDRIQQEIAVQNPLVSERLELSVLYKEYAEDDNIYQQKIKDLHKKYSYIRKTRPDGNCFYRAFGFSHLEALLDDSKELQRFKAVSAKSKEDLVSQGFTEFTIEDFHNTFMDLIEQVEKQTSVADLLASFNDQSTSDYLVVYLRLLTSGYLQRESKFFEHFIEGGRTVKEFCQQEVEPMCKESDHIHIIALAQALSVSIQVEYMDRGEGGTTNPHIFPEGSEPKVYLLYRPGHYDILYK

O=C(CCl)NC1CCOc2ccccc21 (centres undefined)
inactive: ALG13 -0.044 | ATXN3 -0.806 | EIF3F -0.349 | EIF3H 0.199 | FAM105A 0.29 | OTUB1 -0.321 | OTUD5 -0.73
active: BAP1 -2.55 | OTUD4 -2.03

Reference: the supplement of paper PMC11732987, “Enantioselective OTUD7B fragment discovery through chemoproteomics screening and high-throughput optimisation” (Communications Chemistry, 2025)
